# Assay results reported in the supplement of paper PMC8728848.
# Many of the other results were omitted from the sample, so the strongest signals are more common in it than they were.
# B1: Als3-41 (Candida albicans) (protein)
# chain: KTITGVFNSFNSLTWSNAATYNYKGPGTPTWNAVLGWSLDGTSASPGDTFTLNMPCVFKFTTSQTSVDLTAHGVKYATCQFQAGEEFMTFSTLTCTVSNTLTPSIKALGTVTLPLAFNVGGTGSSVDLEDSKCFTAGTNTVTFNDGGKKISINVDFERSNVDPKGYLTDSRVIPSLNKVSTLFVAPQCANGYTSGTMGFANTYGDVQIDCSNIHVGITKGLNDWNYPVSSESFSYTKTCSSNGIFITYKNVPAGYRPFVDAYISATDVNSYTLSYANEYTCAGGYWQRAPFTLRWTGYRNSDAGSNGIVIVATTRTVTDSTTAVTTLPFDPNRDKTKTIEILKPIPTTTITTSYVGVTTSYLTKTAPIGETATVIVD
# Assays:
# Experiment in all cases: glycan array binding signal (z-score within array); higher = stronger binding
# Details in all cases: glycan notation: IUPAC condensed, linker removed
# Fuc(a1-2)Gal(b1-3)GlcNAc = biological target: Fuc(a1-2)Gal(b1-3)GlcNAc
# Summary of the method: (§1)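 Glycan array binding is given as a within-array Z-score, which can be read as non-binding when negative. The arrays, 3228 of them, came from the Consortium for Functional Glycomics database and were retained only where the protein sequence was available. Z-scores were averaged across arrays of the same protein sequence at different concentrations or buffers and across linkers.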
# [1] = biological target: Fuc(a1-2)Gal(b1-3)GlcNAc(b1-2)Man(a1-3)[Fuc(a1-2)Gal(b1-3)GlcNAc(b1-2)Man(a1-6)]Man(b1-4)GlcNAc(b1-4)[Fuc(a1-6)]GlcNAc
# Summary of the method: as §1
# [2] = biological target: Fuc(a1-2)Gal(b1-3)GlcNAc(b1-3)Gal(b1-4)Glc
# Summary of the method: as §1
# [3] = biological target: Fuc(a1-2)Gal6S(b1-3)GlcNAc
# Summary of the method: as §1
# [4] = biological target: Fuc(a1-2)[Gal(a1-3)]Gal(b1-4)GlcNAc(b1-2)Man(a1-3)[Fuc(a1-2)[Gal(a1-3)]Gal(b1-4)GlcNAc(b1-2)Man(a1-6)]Man(b1-4)GlcNAc(b1-4)GlcNAc
# Summary of the method: as §1
# [5] = biological target: Fuc(a1-2)[Gal(a1-3)]Gal(b1-4)GlcNAc(b1-3)[Fuc(a1-2)[Gal(a1-3)]Gal(b1-4)GlcNAc(b1-6)]GalNAc
# Summary of the method: as §1
# [6] = biological target: Fuc(a1-2)[Gal(a1-3)]Gal(b1-4)GlcNAc(b1-6)GalNAc
# Summary of the method: as §1
# [7] = biological target: Fuc(a1-2)[GalNAc(a1-3)]Gal(b1-3)GlcNAc(b1-2)Man(a1-3)[Fuc(a1-2)[GalNAc(a1-3)]Gal(b1-3)GlcNAc(b1-2)Man(a1-6)]Man(b1-4)GlcNAc(b1-4)GlcNAc
# Summary of the method: as §1
# [8] = biological target: Fuc(a1-2)[GalNAc(a1-3)]Gal(b1-4)GlcNAc(b1-2)Man(a1-3)[Fuc(a1-2)[GalNAc(a1-3)]Gal(b1-4)GlcNAc(b1-2)Man(a1-6)]Man(b1-4)GlcNAc(b1-4)[Fuc(a1-6)]GlcNAc
# Summary of the method: as §1
# [9] = biological target: Fuc(a1-2)[GalNAc(a1-3)]Gal(b1-4)GlcNAc(b1-3)Gal(b1-4)GlcNAc(b1-3)Gal(b1-4)GlcNAc
# Summary of the method: as §1
# [10] = biological target: Fuc(a1-3)[Gal(b1-4)]GlcNAc(b1-3)Gal(b1-3)[Fuc(a1-4)]GlcNAc
# Summary of the method: as §1
# [11] = biological target: Fuc(a1-3)[Gal3S(b1-4)]GlcNAc6S
# Summary of the method: as §1
# Fuc(a1-4)GlcNAc = biological target: Fuc(a1-4)GlcNAc
# Summary of the method: as §1
# Gal(a1-2)Gal = biological target: Gal(a1-2)Gal
# Summary of the method: as §1
# Gal(b1-2)Gal = biological target: Gal(b1-2)Gal
# Summary of the method: as §1
# [12] = biological target: Gal(b1-3)GlcNAc(b1-3)Gal(b1-4)GlcNAc(b1-2)[Gal(b1-3)GlcNAc(b1-3)Gal(b1-4)GlcNAc(b1-6)]Man(a1-6)[Gal(b1-3)GlcNAc(b1-3)Gal(b1-4)GlcNAc(b1-2)Man(a1-3)]Man(b1-4)GlcNAc(b1-4)[Fuc(a1-6)]GlcNAc
# Summary of the method: as §1
# [13] = biological target: Gal(b1-3)[Fuc(a1-4)]GlcNAc
# Summary of the method: as §1
# [14] = biological target: Gal(b1-3)[Neu5Ac(b2-6)]GalNAc
# Summary of the method: as §1
# [15] = biological target: Gal(b1-4)GlcNAc(b1-2)Man(a1-6)[GlcNAc(b1-2)Man(a1-3)]Man(b1-4)GlcNAc(b1-4)GlcNAc
# Summary of the method: as §1
# [16] = biological target: Gal(b1-4)GlcNAc(b1-3)Gal(b1-4)GlcNAc(b1-2)Man(a1-3)[Gal(b1-4)GlcNAc(b1-3)Gal(b1-4)GlcNAc(b1-2)Man(a1-6)]Man(b1-4)GlcNAc(b1-4)GlcNAc
# Summary of the method: as §1
# [17] = biological target: Gal(b1-4)GlcNAc(b1-3)Gal(b1-4)GlcNAc(b1-3)Gal(b1-4)GlcNAc(b1-2)Man(a1-3)[Gal(b1-4)GlcNAc(b1-3)Gal(b1-4)GlcNAc(b1-3)Gal(b1-4)GlcNAc(b1-2)Man(a1-6)]Man(b1-4)GlcNAc(b1-4)GlcNAc
# Summary of the method: as §1
# [18] = biological target: Gal(b1-4)GlcNAc(b1-3)Gal(b1-4)GlcNAc(b1-3)Gal(b1-4)GlcNAc(b1-3)Gal(b1-4)GlcNAc(b1-3)Gal(b1-4)GlcNAc(b1-2)Man(a1-3)[Gal(b1-4)GlcNAc(b1-3)Gal(b1-4)GlcNAc(b1-3)Gal(b1-4)GlcNAc(b1-3)Gal(b1-4)GlcNAc(b1-3)Gal(b1-4)GlcNAc(b1-2)Man(a1-6)]Man(b1-4)GlcNAc(b1-4)GlcNAc
# Summary of the method: as §1
# [19] = biological target: Gal(b1-4)GlcNAc(b1-3)Gal(b1-4)GlcNAc(b1-3)Gal(b1-4)GlcNAc(b1-3)Gal(b1-4)GlcNAc(b1-3)Gal(b1-4)GlcNAc(b1-2)[Gal(b1-4)GlcNAc(b1-3)Gal(b1-4)GlcNAc(b1-3)Gal(b1-4)GlcNAc(b1-3)Gal(b1-4)GlcNAc(b1-3)Gal(b1-4)GlcNAc(b1-6)]Man(a1-6)[Gal(b1-4)GlcNAc(b1-3)Gal(b1-4)GlcNAc(b1-3)Gal(b1-4)GlcNAc(b1-3)Gal(b1-4)GlcNAc(b1-3)Gal(b1-4)GlcNAc(b1-2)Man(a1-3)]Man(b1-4)GlcNAc(b1-4)[Fuc(a1-6)]GlcNAc
# Summary of the method: as §1
# [20] = biological target: Gal(b1-4)GlcNAc(b1-3)[Fuc(a1-3)GlcNAc(b1-6)]Gal(b1-4)Glc
# Summary of the method: as §1
# Gal3S(b1-4)Glc6S = biological target: Gal3S(b1-4)Glc6S
# Summary of the method: as §1
# GalNAc(b1-4)GlcNAc = biological target: GalNAc(b1-4)GlcNAc
# Summary of the method: as §1
# GalNAc(b1-4)GlcNAc6S = biological target: GalNAc(b1-4)GlcNAc6S
# Summary of the method: as §1
# [21] = biological target: GlcNAc(b1-2)[GlcNAc(b1-4)]Man(a1-3)[GlcNAc(b1-4)][GlcNAc(b1-2)[GlcNAc(b1-6)]Man(a1-6)]Man(b1-4)GlcNAc(b1-4)[Fuc(a1-6)]GlcNAc
# Summary of the method: as §1
# [22] = biological target: GlcNAc(b1-3)Gal(b1-4)GlcNAc(b1-2)[GlcNAc(b1-3)Gal(b1-4)GlcNAc(b1-6)]Man(a1-6)[GlcNAc(b1-3)Gal(b1-4)GlcNAc(b1-2)Man(a1-3)]Man(b1-4)GlcNAc(b1-4)GlcNAc
# Summary of the method: as §1
# [23] = biological target: GlcNAc(b1-3)Gal(b1-4)GlcNAc(b1-3)Gal(b1-4)GlcNAc(b1-2)Man(a1-3)[GlcNAc(b1-3)Gal(b1-4)GlcNAc(b1-3)Gal(b1-4)GlcNAc(b1-2)Man(a1-6)]Man(b1-4)GlcNAc(b1-4)GlcNAc
# Summary of the method: as §1
# [24] = biological target: GlcNAc(b1-3)Gal(b1-4)GlcNAc(b1-3)Gal(b1-4)GlcNAc(b1-3)Gal(b1-4)GlcNAc(b1-2)Man(a1-3)[GlcNAc(b1-3)Gal(b1-4)GlcNAc(b1-3)Gal(b1-4)GlcNAc(b1-3)Gal(b1-4)GlcNAc(b1-2)Man(a1-6)]Man(b1-4)GlcNAc(b1-4)[Fuc(a1-6)]GlcNAc
# Summary of the method: as §1
# GlcNAc(b1-3)Man = biological target: GlcNAc(b1-3)Man
# Summary of the method: as §1
# GlcNAc(b1-4)GlcNAc = biological target: GlcNAc(b1-4)GlcNAc
# Summary of the method: as §1
# Kdn(a2-3)Gal(b1-4)GlcNAc = biological target: Kdn(a2-3)Gal(b1-4)GlcNAc
# Summary of the method: as §1
# [25] = biological target: Man(a1-2)Man(a1-6)[Man(a1-3)]Man(a1-6)[Man(a1-2)Man(a1-2)Man(a1-3)]Man(b1-4)GlcNAc(b1-4)GlcNAc
# Summary of the method: as §1
# Neu5Ac(a2-3)Gal = biological target: Neu5Ac(a2-3)Gal
# Summary of the method: as §1
# [26] = biological target: Neu5Ac(a2-3)Gal(b1-3)GalNAc(b1-4)[Neu5Ac(a2-3)]Gal(b1-4)Glc
# Summary of the method: as §1
# [27] = biological target: Neu5Ac(a2-3)Gal(b1-4)GlcNAc(b1-2)Man
# Summary of the method: as §1
# [28] = biological target: Neu5Ac(a2-3)Gal(b1-4)GlcNAc(b1-2)Man(a1-3)[Neu5Ac(a2-3)Gal(b1-4)GlcNAc(b1-2)Man(a1-6)]Man(b1-4)GlcNAc(b1-4)[Fuc(a1-6)]GlcNAc
# Summary of the method: as §1
# [29] = biological target: Neu5Ac(a2-3)Gal(b1-4)GlcNAc(b1-3)Gal(b1-4)GlcNAc(b1-3)Gal(b1-4)GlcNAc(b1-2)Man(a1-3)[Neu5Ac(a2-3)Gal(b1-4)GlcNAc(b1-3)Gal(b1-4)GlcNAc(b1-3)Gal(b1-4)GlcNAc(b1-2)Man(a1-6)]GalNAc
# Summary of the method: as §1
# [30] = biological target: Neu5Ac(a2-3)GalNAc(b1-4)GlcNAc
# Summary of the method: as §1
# [31] = biological target: Neu5Ac(a2-6)Gal(b1-4)GlcNAc(b1-2)Man(a1-3)Man(b1-4)GlcNAc(b1-4)GlcNAc
# Summary of the method: as §1
# [32] = biological target: Neu5Ac(a2-6)Gal(b1-4)GlcNAc(b1-2)Man(a1-3)[Man(a1-6)]Man(b1-4)GlcNAc(b1-4)GlcNAc
# Summary of the method: as §1
# [33] = biological target: Neu5Ac(a2-8)Neu5Ac(a2-3)[Gal(b1-3)GalNAc(b1-4)]Gal(b1-4)Glc
# Summary of the method: as §1
# [34] = biological target: Neu5Gc(a2-8)Neu5Gc(a2-6)Gal(b1-4)GlcNAc
# Summary of the method: as §1
binder,measurement,setting,value
B1,glycan array binding signal (z-score),Fuc(a1-2)Gal(b1-3)GlcNAc,-0.256
same,glycan array binding signal (z-score),[1],-0.306
same,glycan array binding signal (z-score),[2],-0.317
same,glycan array binding signal (z-score),[3],-0.047
same,glycan array binding signal (z-score),[4],-0.283
same,glycan array binding signal (z-score),[5],1.91
same,glycan array binding signal (z-score),[6],-0.229
same,glycan array binding signal (z-score),[7],-0.203
same,glycan array binding signal (z-score),[8],-0.001
same,glycan array binding signal (z-score),[9],1.63
same,glycan array binding signal (z-score),[10],-0.315
same,glycan array binding signal (z-score),[11],1.6
same,glycan array binding signal (z-score),Fuc(a1-4)GlcNAc,7.63
same,glycan array binding signal (z-score),Gal(a1-2)Gal,-0.006
same,glycan array binding signal (z-score),Gal(b1-2)Gal,-0.182
same,glycan array binding signal (z-score),[12],0.669
same,glycan array binding signal (z-score),[13],-0.315
same,glycan array binding signal (z-score),[14],-0.359
same,glycan array binding signal (z-score),[15],-0.102
same,glycan array binding signal (z-score),[16],6.2
same,glycan array binding signal (z-score),[17],2.56
same,glycan array binding signal (z-score),[18],1.05
same,glycan array binding signal (z-score),[19],-0.117
same,glycan array binding signal (z-score),[20],-0.31
same,glycan array binding signal (z-score),Gal3S(b1-4)Glc6S,-0.151
same,glycan array binding signal (z-score),GalNAc(b1-4)GlcNAc,0.551
same,glycan array binding signal (z-score),GalNAc(b1-4)GlcNAc6S,1.79
same,glycan array binding signal (z-score),[21],-0.311
same,glycan array binding signal (z-score),[22],1.97
same,glycan array binding signal (z-score),[23],2.21
same,glycan array binding signal (z-score),[24],1.72
same,glycan array binding signal (z-score),GlcNAc(b1-3)Man,0.501
same,glycan array binding signal (z-score),GlcNAc(b1-4)GlcNAc,1.79
same,glycan array binding signal (z-score),Kdn(a2-3)Gal(b1-4)GlcNAc,-0.355
same,glycan array binding signal (z-score),[25],-0.239
same,glycan array binding signal (z-score),Neu5Ac(a2-3)Gal,-0.322
same,glycan array binding signal (z-score),[26],-0.31
same,glycan array binding signal (z-score),[27],0.213
same,glycan array binding signal (z-score),[28],-0.35
same,glycan array binding signal (z-score),[29],6.54
same,glycan array binding signal (z-score),[30],-0.224
same,glycan array binding signal (z-score),[31],-0.296
same,glycan array binding signal (z-score),[32],-0.268
same,glycan array binding signal (z-score),[33],-0.006
same,glycan array binding signal (z-score),[34],-0.217
